# Article PMC7862700, “An all-to-all approach to the identification of sequence-specific readers for epigenetic DNA modifications on cytosine”
# How the values were obtained:
# Experiment in all cases: DAPPL (digital affinity profiling via proximity ligation, sequencing); 10 mM Tris-HCl pH 7.5, 50 mM NaCl, 1 mM DTT, 4% glycerol, room temperature, 30 min; GST-TFs on glutathione beads, 16-mer random dsDNA library, 0.1% formaldehyde crosslink after washing; high values mean tight binding
# [1] = target: T1, FEV (Homo sapiens, UniProt Q99581 1-238); settings: protein: recombinant; tags: N-terminal GST; dsDNA, one strand shown
# T1 sequence: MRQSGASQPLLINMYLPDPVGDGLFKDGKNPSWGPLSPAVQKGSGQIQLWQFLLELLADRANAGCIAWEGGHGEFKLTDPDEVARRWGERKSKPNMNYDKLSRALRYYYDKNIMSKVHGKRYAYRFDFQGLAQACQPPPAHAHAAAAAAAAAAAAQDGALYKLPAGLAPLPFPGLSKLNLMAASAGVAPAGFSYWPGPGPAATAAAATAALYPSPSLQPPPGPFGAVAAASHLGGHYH
# Outline: (§1)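 Binding signal is given per hexamer as its read frequency for a factor divided by its frequency in the tag-only sample. GST-fused human transcription factors were expressed in yeast, captured on glutathione beads, barcoded with DNA and pooled with that sample, then incubated with 200 nmole of a 16-mer random double-stranded DNA library in Tris/NaCl/DTT/glycerol buffer for 30 min at room temperature. The pools were then washed, crosslinked, proximity-ligated, amplified by PCR and sequenced on an Illumina NextSeq500.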
# [2] = target: ETV5 (Homo sapiens, UniProt P41161 1-510); settings: protein: recombinant; tags: N-terminal GST; dsDNA, one strand shown
# Outline: as §1
# [3] = target: HSF1 (Homo sapiens, UniProt Q00613 1-529); settings: protein: recombinant; tags: N-terminal GST; chain copies: 3; dsDNA, one strand shown
# Outline: as §1
# [4] = target: T2, SPIC (Homo sapiens, UniProt Q8N5J4 1-248); settings: protein: recombinant; tags: N-terminal GST; dsDNA, one strand shown
# T2 sequence: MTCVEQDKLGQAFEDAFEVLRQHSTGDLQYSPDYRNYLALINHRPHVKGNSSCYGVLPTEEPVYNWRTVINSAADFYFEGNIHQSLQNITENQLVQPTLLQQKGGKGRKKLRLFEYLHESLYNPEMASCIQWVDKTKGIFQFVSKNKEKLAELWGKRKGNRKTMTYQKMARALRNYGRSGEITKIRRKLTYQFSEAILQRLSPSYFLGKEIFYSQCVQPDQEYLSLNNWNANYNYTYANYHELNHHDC
# Outline: as §1
# [5] = target: ELF4 (Homo sapiens, UniProt Q99607 1-663); settings: protein: recombinant; tags: N-terminal GST; dsDNA, one strand shown
# Outline: as §1
# [6] = target: T3, ELK4 (Homo sapiens, UniProt P28324-2 1-405); settings: protein: recombinant; tags: N-terminal GST; dsDNA, one strand shown
# T3 sequence: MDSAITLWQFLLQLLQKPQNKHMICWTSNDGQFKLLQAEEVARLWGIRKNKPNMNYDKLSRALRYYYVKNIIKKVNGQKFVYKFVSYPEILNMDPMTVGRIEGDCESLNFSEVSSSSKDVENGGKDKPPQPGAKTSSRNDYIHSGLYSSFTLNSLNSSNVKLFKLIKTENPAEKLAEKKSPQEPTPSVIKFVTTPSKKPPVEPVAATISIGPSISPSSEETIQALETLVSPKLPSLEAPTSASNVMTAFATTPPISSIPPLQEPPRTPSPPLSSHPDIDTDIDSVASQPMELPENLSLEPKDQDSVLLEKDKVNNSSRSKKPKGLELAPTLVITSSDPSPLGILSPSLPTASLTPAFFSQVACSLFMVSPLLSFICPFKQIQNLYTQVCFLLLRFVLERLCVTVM
# Outline: as §1
# [7] = target: T4, ETV2 (Homo sapiens, UniProt O00321 1-342); settings: protein: recombinant; tags: N-terminal GST; dsDNA, one strand shown
# T4 sequence: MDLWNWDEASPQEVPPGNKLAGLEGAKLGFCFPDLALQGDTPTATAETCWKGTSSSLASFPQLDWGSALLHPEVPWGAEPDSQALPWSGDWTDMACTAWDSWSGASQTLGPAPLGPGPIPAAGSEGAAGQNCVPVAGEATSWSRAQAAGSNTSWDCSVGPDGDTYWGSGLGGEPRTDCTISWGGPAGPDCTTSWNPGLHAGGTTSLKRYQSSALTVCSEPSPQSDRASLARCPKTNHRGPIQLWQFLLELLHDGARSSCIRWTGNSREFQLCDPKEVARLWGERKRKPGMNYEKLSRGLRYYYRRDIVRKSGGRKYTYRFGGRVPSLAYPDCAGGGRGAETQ
# Outline: as §1
# [8] = target: T5, ELF3 (Homo sapiens, UniProt P78545 1-371); settings: protein: recombinant; tags: N-terminal GST; dsDNA, one strand shown
# T5 sequence: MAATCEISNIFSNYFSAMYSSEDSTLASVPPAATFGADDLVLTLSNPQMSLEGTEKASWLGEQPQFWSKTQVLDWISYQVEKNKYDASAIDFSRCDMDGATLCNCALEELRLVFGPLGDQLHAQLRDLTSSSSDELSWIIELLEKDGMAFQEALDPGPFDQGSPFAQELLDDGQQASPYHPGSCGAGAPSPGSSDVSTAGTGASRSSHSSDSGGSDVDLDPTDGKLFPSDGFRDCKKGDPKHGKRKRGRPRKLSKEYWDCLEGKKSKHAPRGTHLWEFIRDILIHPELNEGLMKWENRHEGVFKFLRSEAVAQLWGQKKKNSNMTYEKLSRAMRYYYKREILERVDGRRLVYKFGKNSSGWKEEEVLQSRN
# Outline: as §1
# [9] = target: CRX (Homo sapiens, UniProt O43186 1-299); settings: protein: recombinant; tags: N-terminal GST; dsDNA, one strand shown
# Outline: as §1
# [10] = target: ETV1 (Homo sapiens, UniProt P50549 1-477); settings: protein: recombinant; tags: N-terminal GST; dsDNA, one strand shown
# Outline: as §1
# [11] = target: T6, ERF (Homo sapiens, UniProt P50548 1-548); settings: protein: recombinant; tags: N-terminal GST; dsDNA, one strand shown
# T6 sequence: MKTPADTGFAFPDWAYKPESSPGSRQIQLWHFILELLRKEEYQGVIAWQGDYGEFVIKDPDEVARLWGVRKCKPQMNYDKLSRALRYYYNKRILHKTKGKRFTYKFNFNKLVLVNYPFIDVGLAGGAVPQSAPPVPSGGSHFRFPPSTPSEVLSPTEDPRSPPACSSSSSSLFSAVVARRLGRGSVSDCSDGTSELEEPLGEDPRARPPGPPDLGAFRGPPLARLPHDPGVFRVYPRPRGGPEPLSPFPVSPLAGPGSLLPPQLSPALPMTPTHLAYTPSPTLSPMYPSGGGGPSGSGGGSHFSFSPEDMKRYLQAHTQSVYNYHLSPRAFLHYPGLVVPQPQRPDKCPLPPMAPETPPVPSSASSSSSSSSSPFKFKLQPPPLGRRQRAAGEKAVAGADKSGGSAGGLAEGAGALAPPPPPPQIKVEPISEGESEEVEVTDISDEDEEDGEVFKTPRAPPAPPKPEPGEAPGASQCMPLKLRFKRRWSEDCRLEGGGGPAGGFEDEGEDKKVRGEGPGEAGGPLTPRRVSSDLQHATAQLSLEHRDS
# Outline: as §1
# [12] = target: T7, ETV3L (Homo sapiens, UniProt Q6ZN32 1-361); settings: protein: recombinant; tags: N-terminal GST; dsDNA, one strand shown
# T7 sequence: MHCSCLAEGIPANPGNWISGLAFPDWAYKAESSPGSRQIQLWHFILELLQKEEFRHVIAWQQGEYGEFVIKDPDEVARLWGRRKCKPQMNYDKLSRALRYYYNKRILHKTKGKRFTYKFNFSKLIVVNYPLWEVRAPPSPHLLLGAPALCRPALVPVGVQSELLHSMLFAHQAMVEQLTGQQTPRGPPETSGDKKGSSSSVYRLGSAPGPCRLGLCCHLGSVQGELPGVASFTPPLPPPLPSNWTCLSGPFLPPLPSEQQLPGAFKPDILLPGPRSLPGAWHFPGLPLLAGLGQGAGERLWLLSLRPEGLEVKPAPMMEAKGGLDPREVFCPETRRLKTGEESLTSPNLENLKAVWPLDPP
# Outline: as §1
# [13] = target: T8, ETS2 (Homo sapiens, UniProt P15036 1-469); settings: protein: recombinant; tags: N-terminal GST; dsDNA, one strand shown
# T8 sequence: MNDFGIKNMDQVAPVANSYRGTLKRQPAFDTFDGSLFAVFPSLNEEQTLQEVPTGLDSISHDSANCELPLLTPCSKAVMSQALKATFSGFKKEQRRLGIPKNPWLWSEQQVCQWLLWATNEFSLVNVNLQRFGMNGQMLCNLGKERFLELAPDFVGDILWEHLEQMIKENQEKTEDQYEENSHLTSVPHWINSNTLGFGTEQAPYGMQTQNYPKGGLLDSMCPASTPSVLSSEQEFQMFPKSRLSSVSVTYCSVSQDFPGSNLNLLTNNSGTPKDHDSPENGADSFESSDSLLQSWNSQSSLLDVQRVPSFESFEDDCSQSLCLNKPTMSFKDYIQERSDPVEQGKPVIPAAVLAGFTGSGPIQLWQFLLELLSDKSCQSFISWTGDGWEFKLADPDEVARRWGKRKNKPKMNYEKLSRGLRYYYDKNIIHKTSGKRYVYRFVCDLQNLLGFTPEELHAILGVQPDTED
# Outline: as §1
# [14] = target: T9, SPDEF (Homo sapiens, UniProt O95238 1-335); settings: protein: recombinant; tags: N-terminal GST; dsDNA, one strand shown
# T9 sequence: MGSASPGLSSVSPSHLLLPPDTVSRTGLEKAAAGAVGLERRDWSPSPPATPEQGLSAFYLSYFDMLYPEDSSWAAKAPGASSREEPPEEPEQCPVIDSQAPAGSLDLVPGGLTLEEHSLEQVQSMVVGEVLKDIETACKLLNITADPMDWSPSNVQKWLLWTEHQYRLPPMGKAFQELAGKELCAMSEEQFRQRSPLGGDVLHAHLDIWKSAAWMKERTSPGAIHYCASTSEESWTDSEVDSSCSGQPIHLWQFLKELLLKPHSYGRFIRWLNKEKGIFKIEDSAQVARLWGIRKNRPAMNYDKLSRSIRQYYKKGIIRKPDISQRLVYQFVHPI
# Outline: as §1
# [15] = target: T10, ETV7 (Homo sapiens, UniProt Q9Y603 1-341); settings: protein: recombinant; tags: N-terminal GST; dsDNA, one strand shown
# T10 sequence: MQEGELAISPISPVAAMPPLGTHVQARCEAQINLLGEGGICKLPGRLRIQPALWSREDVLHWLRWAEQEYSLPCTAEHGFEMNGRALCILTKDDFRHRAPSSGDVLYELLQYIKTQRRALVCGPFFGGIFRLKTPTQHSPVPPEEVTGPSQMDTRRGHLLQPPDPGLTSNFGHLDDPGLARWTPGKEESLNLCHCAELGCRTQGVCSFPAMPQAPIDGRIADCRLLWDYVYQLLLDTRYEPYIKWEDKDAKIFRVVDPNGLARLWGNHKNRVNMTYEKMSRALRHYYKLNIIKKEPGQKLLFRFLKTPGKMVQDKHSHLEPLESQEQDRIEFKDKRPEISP
# Outline: as §1
# [16] = target: T11, ELF5 (Homo sapiens, UniProt Q9UKW6-2 1-255); settings: protein: recombinant; tags: N-terminal GST; dsDNA, one strand shown
# T11 sequence: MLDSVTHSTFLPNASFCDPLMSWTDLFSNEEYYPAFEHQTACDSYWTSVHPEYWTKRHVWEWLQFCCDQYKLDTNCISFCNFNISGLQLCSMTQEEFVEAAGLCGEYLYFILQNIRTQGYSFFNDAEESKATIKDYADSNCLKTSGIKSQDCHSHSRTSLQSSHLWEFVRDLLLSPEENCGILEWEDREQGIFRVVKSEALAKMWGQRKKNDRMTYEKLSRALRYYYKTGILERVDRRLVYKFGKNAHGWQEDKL
# Outline: as §1
# [17] = target: T12, ETV3 (Homo sapiens, UniProt P41162-2 1-143); settings: protein: recombinant; tags: N-terminal GST; dsDNA, one strand shown
# T12 sequence: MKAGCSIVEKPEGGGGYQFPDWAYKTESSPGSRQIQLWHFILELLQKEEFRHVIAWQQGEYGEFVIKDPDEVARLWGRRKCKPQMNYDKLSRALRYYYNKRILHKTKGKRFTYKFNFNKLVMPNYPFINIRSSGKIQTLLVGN
# Outline: as §1
# [18] = target: ETV6 (Homo sapiens, UniProt P41212 1-452); settings: protein: recombinant; tags: N-terminal GST; dsDNA, one strand shown
# Outline: as §1
# Chain of ELF4 (Q99607 whole entry): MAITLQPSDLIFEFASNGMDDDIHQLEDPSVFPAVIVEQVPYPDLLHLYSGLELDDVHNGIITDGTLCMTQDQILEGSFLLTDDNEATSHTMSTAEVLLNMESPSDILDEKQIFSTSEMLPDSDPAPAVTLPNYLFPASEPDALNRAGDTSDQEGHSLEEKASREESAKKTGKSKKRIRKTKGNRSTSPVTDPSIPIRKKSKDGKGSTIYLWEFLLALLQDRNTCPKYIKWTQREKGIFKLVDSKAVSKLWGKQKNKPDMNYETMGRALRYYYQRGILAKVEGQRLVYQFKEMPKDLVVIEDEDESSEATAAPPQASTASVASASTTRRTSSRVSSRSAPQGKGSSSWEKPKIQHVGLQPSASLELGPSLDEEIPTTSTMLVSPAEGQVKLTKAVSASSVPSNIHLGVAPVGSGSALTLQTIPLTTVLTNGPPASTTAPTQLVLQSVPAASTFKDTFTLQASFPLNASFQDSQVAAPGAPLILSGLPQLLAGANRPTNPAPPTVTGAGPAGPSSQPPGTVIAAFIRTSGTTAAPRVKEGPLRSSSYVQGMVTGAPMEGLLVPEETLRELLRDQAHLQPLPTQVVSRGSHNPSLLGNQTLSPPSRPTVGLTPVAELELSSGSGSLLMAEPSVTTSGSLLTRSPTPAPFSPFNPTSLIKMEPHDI
# Chain of ETV5 (P41161 whole entry): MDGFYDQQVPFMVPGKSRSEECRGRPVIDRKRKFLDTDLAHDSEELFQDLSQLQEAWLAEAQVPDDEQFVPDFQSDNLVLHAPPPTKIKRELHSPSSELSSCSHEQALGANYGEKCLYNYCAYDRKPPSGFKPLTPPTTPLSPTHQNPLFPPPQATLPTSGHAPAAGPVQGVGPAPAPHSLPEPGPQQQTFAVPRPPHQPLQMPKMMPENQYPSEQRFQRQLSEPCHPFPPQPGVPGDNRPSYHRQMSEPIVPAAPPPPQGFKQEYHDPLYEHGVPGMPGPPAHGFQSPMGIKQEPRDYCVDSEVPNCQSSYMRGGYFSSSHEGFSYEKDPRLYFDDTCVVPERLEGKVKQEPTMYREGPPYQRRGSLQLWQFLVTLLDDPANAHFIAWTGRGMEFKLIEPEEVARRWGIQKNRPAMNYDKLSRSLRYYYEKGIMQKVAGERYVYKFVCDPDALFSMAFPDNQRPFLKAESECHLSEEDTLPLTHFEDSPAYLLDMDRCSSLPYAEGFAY
# Chain of ETV1 (P50549 whole entry): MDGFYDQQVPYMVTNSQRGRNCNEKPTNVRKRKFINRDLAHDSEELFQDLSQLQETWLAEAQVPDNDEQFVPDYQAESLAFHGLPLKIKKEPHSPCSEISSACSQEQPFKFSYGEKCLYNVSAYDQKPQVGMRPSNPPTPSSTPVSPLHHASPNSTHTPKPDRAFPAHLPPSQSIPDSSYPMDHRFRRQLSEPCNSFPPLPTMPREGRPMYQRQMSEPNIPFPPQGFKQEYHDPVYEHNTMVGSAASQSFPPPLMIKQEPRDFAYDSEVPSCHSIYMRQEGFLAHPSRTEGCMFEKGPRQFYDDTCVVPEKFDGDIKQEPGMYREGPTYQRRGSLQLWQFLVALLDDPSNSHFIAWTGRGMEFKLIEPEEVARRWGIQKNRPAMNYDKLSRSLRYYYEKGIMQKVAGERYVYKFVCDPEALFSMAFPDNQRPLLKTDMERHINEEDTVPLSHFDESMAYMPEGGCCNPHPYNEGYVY
# Chain of CRX (O43186 whole entry): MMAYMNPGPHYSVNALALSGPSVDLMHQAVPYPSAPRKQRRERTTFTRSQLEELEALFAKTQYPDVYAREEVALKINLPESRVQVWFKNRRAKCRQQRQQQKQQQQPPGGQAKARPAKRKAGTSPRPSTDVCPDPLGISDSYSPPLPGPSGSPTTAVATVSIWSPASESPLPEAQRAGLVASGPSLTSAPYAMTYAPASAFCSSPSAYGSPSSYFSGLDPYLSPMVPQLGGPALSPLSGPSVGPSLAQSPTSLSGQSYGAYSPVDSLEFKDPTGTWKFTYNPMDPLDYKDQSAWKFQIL
# Chain of HSF1 (Q00613 whole entry): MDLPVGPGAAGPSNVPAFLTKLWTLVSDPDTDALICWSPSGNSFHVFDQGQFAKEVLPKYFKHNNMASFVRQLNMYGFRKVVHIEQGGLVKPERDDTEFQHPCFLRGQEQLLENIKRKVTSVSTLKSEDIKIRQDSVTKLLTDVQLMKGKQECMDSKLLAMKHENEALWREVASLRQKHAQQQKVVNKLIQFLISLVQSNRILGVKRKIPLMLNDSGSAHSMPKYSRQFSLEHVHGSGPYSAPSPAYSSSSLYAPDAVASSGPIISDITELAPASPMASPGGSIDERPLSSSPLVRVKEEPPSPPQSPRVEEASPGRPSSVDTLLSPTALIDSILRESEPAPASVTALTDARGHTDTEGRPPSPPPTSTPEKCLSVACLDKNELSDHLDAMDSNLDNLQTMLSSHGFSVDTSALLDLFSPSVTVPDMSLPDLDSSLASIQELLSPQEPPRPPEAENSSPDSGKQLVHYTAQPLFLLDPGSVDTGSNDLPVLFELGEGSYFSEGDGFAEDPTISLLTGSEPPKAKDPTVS
# Chain of ETV6 (P41212 whole entry): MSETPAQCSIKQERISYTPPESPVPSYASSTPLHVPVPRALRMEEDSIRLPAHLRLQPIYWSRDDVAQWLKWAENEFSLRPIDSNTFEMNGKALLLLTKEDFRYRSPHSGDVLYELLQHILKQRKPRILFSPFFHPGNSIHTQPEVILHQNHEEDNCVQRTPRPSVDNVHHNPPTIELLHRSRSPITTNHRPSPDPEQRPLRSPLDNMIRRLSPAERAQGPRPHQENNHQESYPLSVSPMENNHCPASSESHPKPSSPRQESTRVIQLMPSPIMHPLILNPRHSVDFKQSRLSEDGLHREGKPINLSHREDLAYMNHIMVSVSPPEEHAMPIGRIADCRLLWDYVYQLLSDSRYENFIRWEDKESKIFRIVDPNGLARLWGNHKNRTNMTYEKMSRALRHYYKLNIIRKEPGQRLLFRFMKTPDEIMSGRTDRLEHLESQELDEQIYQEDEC
sequence,measurement,setting,value
TAACAA,binding signal,[1],"1.18 fold enrichment (6-mer frequency, TF over GST control)"
same,binding signal,[2],"1.12 fold enrichment (6-mer frequency, TF over GST control)"
same,binding signal,[3],"1.25 fold enrichment (6-mer frequency, TF over GST control)"
same,binding signal,[4],"1.12 fold enrichment (6-mer frequency, TF over GST control)"
same,binding signal,[5],"1.19 fold enrichment (6-mer frequency, TF over GST control)"
same,binding signal,[6],"1.15 fold enrichment (6-mer frequency, TF over GST control)"
same,binding signal,[7],"1.26 fold enrichment (6-mer frequency, TF over GST control)"
same,binding signal,[8],"1.28 fold enrichment (6-mer frequency, TF over GST control)"
same,binding signal,[9],"1.48 fold enrichment (6-mer frequency, TF over GST control)"
same,binding signal,[10],"1.2 fold enrichment (6-mer frequency, TF over GST control)"
same,binding signal,[11],"1.33 fold enrichment (6-mer frequency, TF over GST control)"
same,binding signal,[12],"1.18 fold enrichment (6-mer frequency, TF over GST control)"
same,binding signal,[13],"1.15 fold enrichment (6-mer frequency, TF over GST control)"
same,binding signal,[14],"1.14 fold enrichment (6-mer frequency, TF over GST control)"
same,binding signal,[15],"1.21 fold enrichment (6-mer frequency, TF over GST control)"
same,binding signal,[16],"1.14 fold enrichment (6-mer frequency, TF over GST control)"
same,binding signal,[17],"1.19 fold enrichment (6-mer frequency, TF over GST control)"
same,binding signal,[18],"1.15 fold enrichment (6-mer frequency, TF over GST control)"
